In the library only some 6.6% were active in any assay of this set; here they are far more common.
SW480 rereplic = A quantitative high throughput screen for small molecules that induce DNA re-replication in SW480 colon adenocarcinoma cells; AID 624297, 2012; Potency, µM (titrated, usually from 46.1 µM), inactives show at the highest dose re-replication activation, actives largely listed as activators; SW480 DNA re-replication, Hoechst DNA content imaging, 48 h; 1.8% of 340,000 active; note: % of control where 0% means no effect; nearly all actives have a fitted effect of over 55% in size
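First, 250 cells per well were seeded. Next, compound or vehicle (23 nL) was pinned in, plates sat 48 hr at 37 C. Finally Hoechst was added for 40 min before fluorescence scanning.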
KB-3-1 cytotox = qHTS assay for MDR1-selective chemotherapeutics: Primary screen using the parental adenocarcinoma cell KB-3-1 | KB-3-1 viability, CellTiter-Glo ATP luminescence, 72 h | Potency, µM (highest dose often 46.1 µM), usual class: cytotoxic | 1.4% of 400,000 active | AID 1347075, 2019; note: % is set by controls: 0 for no effect and ±100 for the full control effect; nearly all actives have a fitted effect of over 60% in size
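KB-3-1 cells, DMEM (no phenol red) + 10% FBS; compound by pin transfer, 72 h, 37 °C. Readout: CellTiter-Glo luminescence after 10 min. Data normalized, curve-fitted.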
MCF10A rerep = A quantitative high throughput screen for small molecules that induce DNA re-replication in MCF 10a normal breast cells; 2.9% of 350,000 active; MCF 10A DNA re-replication, Hoechst nuclear intensity, 48 h; Potency, µM (titrated, usually from 46.1 µM), for the others: at the top dose activity, positive = re-replication, hits mostly activators; note: % of control where 0% means no effect; nearly all actives have a fitted effect of over 50% in size
KB-V1 MDR tox = qHTS assay for MDR1-selective chemotherapeutics: Primary screen using the drug-selected MDR subline cells KB-V1. Potency, µM (doses to about 46.1 µM), hits mostly cytotoxic. KB-V1 MDR cells viability, CellTiter-Glo, 72 h. AID 1347076, 2019. 3.4% of 400,000 active; note: % is set by controls: 0 for no effect and ±100 for the full control effect; nearly all actives have a fitted effect of over 60% in size
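Cytotoxicity toward P-gp-expressing KB-V1 cells was determined as loss of CellTiter-Glo luminescence after 72 h at 37 degrees C. Compounds were tested in quantitative HTS format across a concentration range, with curves fitted to normalized data.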
PTAP TSG101 blk = qHTS Assay for Iinhibitors of HIV-1 Budding by Blocking the Interaction of PTAP/TSG101 | Tumor susceptibility gene 101 protein (Homo sapiens), Q99816 | 340,000 tested, under 10 active | Potency, µM (doses to about 115 µM), without a hit: at the highest dose activity change, negative = inhibition, most hits filed as inhibitors | Fluorescence polarization, FITC-PTAP peptide / Tsg101 binding; active = well fitted inhibition curve with a large enough effect in the main read-out, with a control signal flat, not every such curve was filed as active; inconclusive = small, poorly fitted or top-dose-only effect, or effect the other way, or a change in a side signal; inactive = no such curve, though single readings can be large or run the other way; note: % of control where 0% means no effect
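Fluorescence anisotropy tracks displacement of a FITC-tagged PTAP peptide (50 nM) from the Tsg101 binding domain (10 uM), following a 20 min room-temperature incubation at pH 7.5.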
RGS4 inh = Inhibitors of Regulator of G Protein Signaling (RGS) 4: qHTS | Regulator of G-protein signaling 4 (Homo sapiens), P49798 | AID 504845, 2011 | 0.039% of 390,000 active | Transcreener GDP fluorescence polarization, RGS4-accelerated GTP hydrolysis | Potency, µM (top dose mostly 114 µM), without a hit: top-dose activity change, negative = inhibition, actives largely listed as inhibitors; note: % is set by controls: 0 for no effect and ±100 for the full control effect; nearly all actives have a fitted effect of over 75% in size
Target sequence (P49798 whole entry, looked up): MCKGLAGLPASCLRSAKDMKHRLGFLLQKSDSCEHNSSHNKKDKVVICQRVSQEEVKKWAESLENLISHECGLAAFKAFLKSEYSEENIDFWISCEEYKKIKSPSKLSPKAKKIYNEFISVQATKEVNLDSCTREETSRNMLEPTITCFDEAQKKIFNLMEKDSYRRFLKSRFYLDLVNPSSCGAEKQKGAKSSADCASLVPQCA
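MLSMR compounds (23 nl, pin-transferred) preincubated 10 min at room temperature with a 500nM (2x) first reagent, then RGS4 at 900nM (2x) plus Transcreener GDP mix added; fluorescence polarization (620/688 nm) read before and after 90 min at 30 °C.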
* marks the source's active call; other numbers are inactive results; [ ] = dose if it differs, or a comment. Unless noted, calls come from the whole dose curve; as a rule, active = well fitted curve in the direction sought with a large enough effect; inconclusive = small, poorly fitted or top-dose-only effect, or another doubt; inactive = no such curve, though single readings can be large; an effect the other way counts as inactive or inconclusive. Potency is the fitted concentration of half-maximal effect.

For O=C(CCl)N=c1sccn1Cc1ccc(Cl)cc1Cl the results were SW480 rereplic inconclusive, KB-3-1 cytotox inconclusive, MCF10A rerep inconclusive, KB-V1 MDR tox 18.4µM*, PTAP TSG101 blk -4.7% and RGS4 inh -29.3%.
NS(=O)(=O)c1ccc(N/N=C/c2cn(-c3ccccc3)nc2-c2cccs2)cc1 was read as SW480 rereplic inconclusive, KB-3-1 cytotox inconclusive, MCF10A rerep 13µM*, KB-V1 MDR tox inconclusive, PTAP TSG101 blk -1.8% and RGS4 inh -29.2%.
For Cc1ccc(OCCn2c(=S)[nH]c3ccccc32)c(C(C)C)c1 the results were SW480 rereplic 4.5%, KB-3-1 cytotox 14.6µM*, MCF10A rerep inconclusive, KB-V1 MDR tox inactive, PTAP TSG101 blk -6.8% and RGS4 inh -22.4%.
CCCCn1c(CN2CCN(C(=O)OCC)CC2)nc2c1c(=O)n(C)c(=O)n2C was read as SW480 rereplic -6.6%, KB-3-1 cytotox inconclusive, MCF10A rerep 8.1%, KB-V1 MDR tox 13µM*, PTAP TSG101 blk -1.4% and RGS4 inh -2.0%.
Screening Cc1sc2ncnc(N3CCN(S(=O)(=O)c4ccc(C(C)(C)C)cc4)CC3)c2c1C returned SW480 rereplic -27.5%, KB-3-1 cytotox 20.6µM*, MCF10A rerep inconclusive, KB-V1 MDR tox inactive, PTAP TSG101 blk -3.0% and RGS4 inh 36.8%.
`COCCSc1ccccc1C(=O)N1CCCC(C)C1` (stereo not given) gave SW480 rereplic -1.4%, KB-3-1 cytotox inactive, MCF10A rerep -4.6%, KB-V1 MDR tox inactive, PTAP TSG101 blk -0.2% and RGS4 inh -29.3%.
`Cc1ccc2c(c1)cc1c(=O)n(CC(=O)NC3CCCCC3)nc(C)n12` gave RGS4 inh 21.0%.
Screening O=C(c1ccc(Cl)c(S(=O)(=O)N2CCOCC2)c1)N1CCc2ccccc2C1 returned SW480 rereplic 0.9%, KB-3-1 cytotox 20.6µM*, MCF10A rerep 9.8%, KB-V1 MDR tox 3.66µM*, PTAP TSG101 blk 0.1% and RGS4 inh -18.4%.
Screening CC(=O)Nc1ccc(NC(=O)C(C)OC(=O)CCCc2c[nH]c3ccccc23)cc1 (stereo not given) returned SW480 rereplic 6.51µM*, KB-3-1 cytotox inactive, MCF10A rerep -9.6%, KB-V1 MDR tox inactive, PTAP TSG101 blk 0.7% and RGS4 inh 16.4%.
For Cc1ccc(OCC(=O)Nc2cccc(-c3nnc(-c4ccccc4)o3)c2)cc1 the results were SW480 rereplic 5.3%, KB-3-1 cytotox inactive, MCF10A rerep 2.9%, KB-V1 MDR tox 2.31µM*, PTAP TSG101 blk -1.2% and RGS4 inh -41.7%.
`COc1ccc(N2CCN(c3ncnc4c3nc3n4CCCCC3)CC2)cc1` gave KB-3-1 cytotox inconclusive, KB-V1 MDR tox inconclusive and RGS4 inh 9.7%.
CC(=O)Oc1ccc(C(=O)Nc2cccc(C(=O)c3ccc(C)c(C)c3)c2)cc1 was read as SW480 rereplic -5.9%, KB-3-1 cytotox 16.4µM*, MCF10A rerep inconclusive, KB-V1 MDR tox 9.2µM*, PTAP TSG101 blk 1.4% and RGS4 inh 5.8%.
Screening CCCN1CNc2c(c(=O)[nH]c(=S)n2CCc2ccc(Cl)cc2Cl)C1 returned RGS4 inh 14.8%.
CCc1ccc(C(C(=O)NC2CCCC2)N(C(=O)/C=C/C(=O)Nc2cc(C)on2)c2ccccc2C)cc1 (stereo not given) was read as SW480 rereplic inconclusive, KB-3-1 cytotox inconclusive, MCF10A rerep 14.6%, KB-V1 MDR tox inactive, PTAP TSG101 blk -6.4% and RGS4 inh -6.4%.
